From PubChem BioAssay (NCATS)
Results filed as inconclusive are left out. Activity calls are given as the source filed them. Calls come from the whole dose curve; as a rule, active = well fitted curve in the direction sought with a large enough effect in the signal ratio, with a control signal flat (not every such curve was filed as active); inconclusive = small, poorly fitted or top-dose-only effect, or a change in a side signal; inactive = no such curve, though single readings can be large or run the other way; the % refers to the signal ratio.

Assay: qHTS Assay for Identification of Small Molecule Inducers of Hypoxia Response (AID 2120)
Settings: hypoxia response reporter cells, beta-lactamase ratio readout; series mostly up to 104 µM
From the text: NIH Chemical Genomics Center [NCGC]
NIH Molecular Libraries Screening Centers Network [MLSCN]
National Institutes of Environmental Health Sciences [NIEHS]
National Toxicology Program [NTP]
Hypoxia-inducible factor-1 (HIF-1) is the major hypoxia-regulated transcription factor that controls cellular responses to low oxygen concentration. HIF-1 is composed of two subunits: hypoxia responsive HIF-1a and constitutively expressed HIF-1b, which is also known as aryl hydrocarbon receptor nuclear translocator. During hypoxic conditions, HIF-1a heterodimerizes with HIF-1b and translocates into the nucleus where the HIF-1 complex binds to the hypoxia-response element (HRE) and activates expression of target genes such as VEGF (vascular endothelial growth factor). The HIF-1 pathway is essential to normal growth and development, and is involved in the pathophysiology of cancer, inflammation, and ischemia.
Using a beta-lactamase reporter-gene under control of the hypoxia response element, a cell-based assay [CellSensor(TM) HRE-bla ME-180 developed by Invitrogen Corp.] was used to measure hypoxia-induced signaling. Library compounds were measured for their ability to induce the reporter gene activity. Compounds were screened in a titration series in 1536-well format. The inducers were identified based on the AC50 values derived from the screening data.
NCGC Assay Protocol Summary
2500 cells/5uL in Opti-MEM medium containing 0.5% dialyzed FBS, 0.1 mM NEAA, 1 mM sodium pyruvate and 10 mM HEPES was dispensed into 1536-well plates and cells were cultured at 37 degrees Celsius for 4-5 hours and then 23 nL of compounds or DMSO were delivered to each well using a pin tool. The plates were incubated at 37 degrees Celsius for 17 hours. 1 uL of CCF4-dye mixture was added to each well. After incubated at room temperature for 2.5 hours the plates were measured on an EnVision plate reader at Excitation 405nm, Emission1=460nm and Emission 2=530nm. The %Activity was determined from the ratio of 460nm/530nm.
For `Nc1ccc(O)c([N+](=O)[O-])c1`, the outcome was “inactive”.
In the case of `S=c1[nH]c2ccccc2s1`, the outcome was “inactive”.
In the case of `O=c1cc(-c2ccccc2)oc2ccccc12`, the outcome was “inactive”.
In the case of `O=C(O)c1cc(O)c(O)c(O)c1`, the outcome was “inactive”.
In the case of `C#C[C@]1(O)CC[C@H]2[C@@H]3CCc4cc(O)ccc4[C@H]3CC[C@@]21C`, the outcome was “inactive”.
In the case of `Nc1nc2ccc([N+](=O)[O-])cc2s1`, the outcome was “inactive”.
In the case of `c1ccc2sc(SSc3nc4ccccc4s3)nc2c1`, the outcome was “inactive”.
In the case of `CCCCCCCCCCCCCCCCCC(=O)O`, the outcome was “inactive”.
For `O=C1CN(/N=C/c2ccc([N+](=O)[O-])o2)C(=O)N1`, the outcome was “inactive”.
In the case of `NCCO`, the outcome was “inactive”.
For `CCCOC(=O)c1ccc(O)cc1`, the outcome was “inactive”.
For `Nc1ccc(O)c(C(=O)O)c1`, the outcome was “inactive”.
For `CN(C)c1ccc(N=NS(=O)(=O)O)cc1`, the outcome was “inactive”.
With `O=C(O)/C=C\C(=O)O` the outcome was “inactive”.
For `COc1cc(/C=C/C(=O)CC(=O)/C=C/c2ccc(O)c(OC)c2)ccc1O`, the outcome was “inactive”.
